Bioassay records as filed in PubChem BioAssay.
Only some compounds are listed: those with a hit (about 19% of all), similar ones and a draw of the others.
TDP1 cell CPT: DT40-hTDP1 cell growth loss with CPT; chicken DT40 Tdp1-/-;hTDP1 cells + 20 nM CPT, ATP luminescence, 48 h; Potency, µM (titrated, usually from 46.2 µM), inactives show at the top dose activity change, negative = growth inhibition, most hits filed as inhibitors; 420,000 compounds, 12% hits; also: nearly all actives have a fitted effect of over 55% in size
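Chicken DT40 Tdp1-/- cells complemented with human TDP1, 400 cells/well, exposed to compounds plus 20 nM camptothecin for at least 48 h at 37 C; viability read as ATP content by CellTiter-Glo luminescence.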
TDP1 cell noCPT: qHTS for Inhibitors of human tyrosyl-DNA phosphodiesterase 1 (TDP1): qHTS in cells in absence of CPT. Potency, µM (highest dose often 46.2 µM), without a hit: at the top dose activity change, negative = growth inhibition, actives largely listed as inhibitors. 420,000 compounds, 15% hits. DT40 Tdp1-/- hTDP1 cells, no CPT, ATP luminescence, 48 h. AID 686978, 2013; also: nearly all actives have a fitted effect of over 55% in size
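Luminescent ATP content (CellTiter-Glo) served as the growth readout. Knockout chicken DT40 cells expressing human TDP1 were exposed to compounds without camptothecin for a minimum 48 hr at 37 °C.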
HT1080 IDH1KD tx: kills HT-1080 cells with IDH1 knockdown | AID 686971 | 360,000 compounds, 2% hits | HT-1080 IDH1 knockdown viability, ATP luminescence, 48 h | Potency, µM (series often up to 46.1 µM), for inactives: top-dose activity, negative = toxicity, most hits filed as cytotoxic;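 also: 0% = DMSO wells and -100% = cell-free medium wells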
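Cytotoxicity counter-line: IDH1KD HT-1080, 48 h, CellTiter-Glo. Curves classed by r2, magnitude and activity.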
HT1080-NT tox: kills 2HG-producing HT-1080-NT fibrosarcoma cells; HT-1080-NT fibrosarcoma viability, CellTiter-Glo ATP luminescence, 48 h; Potency, µM (doses to about 46.1 µM), without a hit: at the top dose activity, negative = less viability, actives largely listed as cytotoxic; 360,000 compounds, 1.6% hits;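 also: NT is the 2HG producing partner of a matched IDH1 knockdown line; 0% = DMSO-treated cells and -100% = media-only wells without cells; nearly all actives have a fitted effect of over 55% in size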
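A 48-hour cytotoxicity screen used HT-1080-NT cells plated 2 hours before compound delivery. ATP-based CellTiter-Glo luminescence measured viability, normalized to DMSO and no-cell controls.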
KB-3-1 tox: KB-3-1 parental cell cytotoxicity; 400,000 compounds, 1.4% hits; KB-3-1 viability, CellTiter-Glo ATP luminescence, 72 h; Potency, µM (titrated, usually from 46.1 µM), most hits filed as cytotoxic; also: nearly all actives have a fitted effect of over 60% in size
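Cytotoxicity measured as CellTiter-Glo luminescence after 72 h at 37 C. Compound titrations were pinned onto drug-naive KB-3-1 parental adenocarcinoma cells grown in DMEM with 10% FBS, and normalized data fitted to concentration-response curves.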
KB-V1 MDR tox: kills drug-selected multidrug resistant KB-V1 cells. KB-V1 MDR cells viability, CellTiter-Glo, 72 h. Potency, µM (highest dose often 46.1 µM), actives largely listed as cytotoxic. 400,000 compounds, 3.4% hits. AID 1347076; also: nearly all actives have a fitted effect of over 60% in size
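KB-V1 MDR subline cells in DMEM (phenol-red free, 10% FBS) exposed to compounds in qHTS concentration series for 72 h at 37 degrees C. Viability read by CellTiter-Glo luminescence; concentration-effect curves fitted after normalization and correction.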
An asterisk follows results filed as active; i = inactive; ? = inconclusive; / = no result shown; ! = a repeat was not active; [ ] = dose if it differs, or a comment. Calls follow the shape of the dose curve; as a rule, active = well fitted curve in the direction sought with a large enough effect; inconclusive = small, poorly fitted or top-dose-only effect, or another doubt; inactive = no such curve, though single readings can be large; an effect the other way counts as inactive or inconclusive. Unless noted, % is scaled to controls: 0 for no effect and ±100 for the full control effect; potency is read from the fitted curve at half-maximal effect.

SMILES	TDP1 cell CPT	TDP1 cell noCPT	HT1080 IDH1KD tx	HT1080-NT tox	KB-3-1 tox	KB-V1 MDR tox
CN(C)C(=O)CCC(=O)NCC1Cc2cccc(-c3ccccc3C(F)(F)F)c2O1 (stereo not drawn)	?	-23%	/	/	/	/
Cc1cnc(C(=O)OCC(=O)N2C(C)CCCC2C)cn1 (stereo not drawn)	3%	-8%	-7%	-4%	i	i
CSc1ccc(/C=C2\C=Cc3ccccc32)cc1	5%	?	/	/	i	i
CCCC(=O)N1CCCC1(C)C(=O)Nc1ccc(C)c(C)c1 (stereo not drawn)	5%	-16%	23%	?	i	i
COc1ccc(-c2cc(C(=O)Nc3c(C)nn(Cc4ccccc4)c3C)no2)cc1	-23%	-28%	16µM*	-27%[9.24 µM]	i	i
O=C(NCC1Cc2cccc(-c3ncccn3)c2O1)C1CCOC1 (stereo not drawn)	10%[9.04 µM]	-6%	/	/	/	/
Cc1ccc(S(=O)(=O)N/N=C/c2cccc(OC3CSC3)c2)cc1	?	?	11%	0%	?	i
CCc1ccccc1NC(=O)Nc1ccc2c(c1)N(CC)C(=O)c1ccccc1S2	8.2µM*	15µM*	/	/	/	/
CCc1ccc(-c2cn(C3CCCCC3)c(=S)[nH]2)cc1	?	8.2µM*	?	0%	i	?
COc1ccccc1/C=C/C=N/n1c(-c2ccc(Cl)cc2)n[nH]c1=S	?	16µM*	5%	6%	i	i
C=C1C(=C/C=C2\CCC[C@]3(C)[C@@H]([C@H](C)CCCC(C)C)CC[C@@H]23)C[C@@H](O)C[C@@H]1O	?	11µM*	/	/	/	/
COCCn1c(CCC(=O)Nc2ccc(C)c(Cl)c2)nc2cccnc21	?	-73%	/	/	i	i
Cc1cccc(C)c1-n1nnnc1C1(C)CCC(=O)N1C1CC1 (stereo not drawn)	-20%	-16%	16%	16%	i	i
CCOc1ccccc1N1C(=O)c2ccccc2N/C1=C\N1CCN(C(=O)c2ccco2)CC1	-23%	?	-8%	?	/	/
CCOC(=O)N1CCC(NC(=O)C2CCN(C(=O)c3cc4sccc4n3CC)CC2)CC1	?	16µM*	-1%	6%	i	i
Cc1ccc(-c2cc(C(F)(F)F)n3ncc(C(=O)N4CCCc5ccccc54)c3n2)cc1	-28%	-10%	-4%	-9%	i	i
O=[N+]([O-])c1ccc(CNc2ccc(F)cc2)s1	-14%	?	2%	-2%	i	?
COCCCN1C(=O)C(CC(=O)NCc2cccc3ccccc23)CC(C(=O)N(C(C)C)C(C)C)=C1C (stereo not drawn)	-24%	?	12%	2%	i	i
COC(=O)c1ccc(CSc2nnc(C)s2)cc1	12µM*	10µM*	13%	9%	i	i
CC(=O)N(C)N1c2ccccc2CCc2ccccc21	?	15µM*	2%	-9%	i	i
CC(C)(C)C(=O)NC(NC(=S)Nc1sc2c(c1C#N)CCCC2)C(Cl)(Cl)Cl (stereo not drawn)	26µM*	?	-8%	-3%	i	i
O=[N+]([O-])c1ccc(S(=O)(=O)N2CCN(Cc3c[nH]c4ccccc34)CC2)cc1	?	?	5%	-20%	i	21µM*
Cc1cc(C)c(NC(=O)C(=O)NCC(c2cccnc2)N2CCN(c3ccccc3F)CC2)c(C)c1 (stereo not drawn)	15µM*	15µM*	/	/	i	i
O=C(/C=C\c1cn(-c2ccccc2)nc1-c1ccccc1)Nc1nccs1	15µM*	?	21µM*	15µM*	?	?
CC(OC(=O)CSc1ccccc1)C(=O)NC1CCCCC1C (stereo not drawn)	4%	-5%	4%	7%	i	i
SMILES	TDP1 cell CPT	TDP1 cell noCPT	HT1080 IDH1KD tx	HT1080-NT tox	KB-3-1 tox	KB-V1 MDR tox
COc1ccc(C(=O)NCC(c2cccs2)N2CCOCC2)cc1OC (stereo not drawn)	6%	19%	11%	14%	i	i
CC(C)N1CCC(N2CCN(Cc3cnc(-c4ccccc4)s3)CC2CCO)CC1 (stereo not drawn)	1%	-6%	-22%	-11%	i	i
CC[n+]1c(C)sc2c(C)cc(C)cc21	23µM*	?	-7%	-4%	i	?
CCOC(=O)c1c(C)sc2c1N(C(=O)CN(CC)CC)c1cc(Cl)ccc1S2	18µM*	?	?	?	?	i
COc1ccccc1-c1cc(C(=O)N/N=C\c2cn(C)nc2C)c2ccccc2n1	?	13µM*	7%	0%	i	i
CCOC(=O)c1cc(C)n(Cc2ccccc2)c1C	-23%	-9%	-12%	-7%	i	i
Cc1ccc(NC(=O)CCCn2c(=O)c3cccn3c3cccnc32)c(Cl)c1	-12%	-22%	/	/	/	/
COc1cccc(C(=O)Nc2ccc3c(c2)OC[C@H](C)N(C(=O)C2CCCC2)C[C@@H](C)[C@@H](OC)CN(C)C3=O)c1	?	?	-6%	-1%	i	i
C=C1C[C@@]23CC4C5[C@@]6(C)C[C@H](O)C[C@@]57C2[C@H](O)[C@@H]1[C@H](O)[C@H]3[C@H]7N4C6	-14%[9.04 µM]	-9%[9.04 µM]	/	/	/	/
COc1ccccc1Nc1ncnc2c1cnn2-c1cccc(C)c1	?	?	-9%	0%	i	i
CN(CC(=O)Nc1cccc(F)c1)C(=O)/C=C/c1cc(Br)ccc1OC(F)F	4.6µM*	5.8µM*	0%	-9%	i	?
CC(C)CC(NC(=O)OCC1c2ccccc2-c2ccccc21)C(=O)O (stereo not drawn)	-3%	22%	/	/	/	/
CS(=O)(=O)Nc1cccc(-c2nc(Nc3ccccc3)c3ccccc3n2)c1	9.2µM*	4.6µM*	/	/	/	/
O=C(Nc1ccc(Cl)c(Cl)c1)C1=Cc2ccccc2OC1	?	23µM*	?	?	i	i
CCOC(=O)Nc1ccc2c(c1)N(C(=O)N(C)C)c1ccccc1CC2	?	29µM*	0%	2%	i	i
CCCN(C/C=C/I)C1CCc2cccc(O)c2C1 (stereo not drawn)	?	15µM*	/	/	/	/
CCOC(=O)C1=CN(Cc2cccc(-c3ccc(Cl)nc3)c2)S(=O)(=O)N(C)C1C (stereo not drawn)	23µM*	21µM*	-5%	-4%	i	?
CC(=O)NC(c1ccc(F)c(F)c1)c1nc(-c2cccc(C(=O)O)c2)cs1 (stereo not drawn)	-10%	1%	3%	15%	i	i
COc1ccc(C(=O)NCCCN2CCCC2=O)cc1S(=O)(=O)N1CCOCC1	-3%	8%	7%	4%	i	i
